Mdm2 MdmX PPI: inhibitors of human Mdm2/MdmX interaction | inhibition, % at 8 µM | O15151+Q00987 | actives 3% (n = 330,000) | SaOS-2 split-luciferase Mdm2/MdmX complementation, luminescence;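 active = inhibition of at least 50% at 8 µM in the primary screen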
Target sequence (O15151 whole entry, looked up): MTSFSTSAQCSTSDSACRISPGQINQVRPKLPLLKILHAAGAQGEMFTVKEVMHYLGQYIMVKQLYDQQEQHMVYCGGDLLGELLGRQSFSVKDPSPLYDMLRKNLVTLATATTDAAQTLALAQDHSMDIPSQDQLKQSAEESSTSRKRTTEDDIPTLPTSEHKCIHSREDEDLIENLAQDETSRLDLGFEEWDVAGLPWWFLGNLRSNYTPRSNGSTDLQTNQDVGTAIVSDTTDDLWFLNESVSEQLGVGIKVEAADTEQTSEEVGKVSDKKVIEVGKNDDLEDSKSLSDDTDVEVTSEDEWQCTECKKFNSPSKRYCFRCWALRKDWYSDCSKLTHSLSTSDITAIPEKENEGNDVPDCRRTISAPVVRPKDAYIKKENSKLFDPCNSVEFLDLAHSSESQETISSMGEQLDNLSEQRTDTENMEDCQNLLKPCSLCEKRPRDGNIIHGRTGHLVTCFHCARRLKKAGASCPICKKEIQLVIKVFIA
Target sequence (Q00987 whole entry, looked up): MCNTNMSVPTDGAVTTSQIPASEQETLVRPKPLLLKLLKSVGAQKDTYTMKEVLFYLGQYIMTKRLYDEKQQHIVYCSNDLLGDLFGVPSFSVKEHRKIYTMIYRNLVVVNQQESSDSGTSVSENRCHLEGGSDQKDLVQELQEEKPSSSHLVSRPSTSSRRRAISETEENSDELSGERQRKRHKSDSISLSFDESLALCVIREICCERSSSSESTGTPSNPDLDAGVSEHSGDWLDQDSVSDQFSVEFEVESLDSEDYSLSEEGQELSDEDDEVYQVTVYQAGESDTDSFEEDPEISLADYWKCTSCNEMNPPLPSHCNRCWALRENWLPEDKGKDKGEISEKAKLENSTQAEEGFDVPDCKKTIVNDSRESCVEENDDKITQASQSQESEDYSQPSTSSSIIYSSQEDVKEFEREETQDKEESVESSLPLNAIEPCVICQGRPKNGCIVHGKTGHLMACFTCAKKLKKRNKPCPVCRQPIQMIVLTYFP
CSC inhib: blocks cancer stem cells. cancer stem cell-like cells viability, luminescence. inhibition, % at 7.5 µM. actives 1.1% (n = 300,000). AID 2717; in the data active = inhibition above about 75%; tested in HMLE shEcad cells
Calb FLC: C. albicans growth modulation with fluconazole; C. albicans CaCi-2 (fluconazole-resistant clinical isolate) + fluconazole, Alamar Blue growth, 48 h; growth inhibition, % (test concentration not listed); actives 0.57% (n = 300,000); AID 1979;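 active = growth inhibition above about 58% in most replicates, limit read from the data, passing the limit was not always enough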;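 note: all wells also contain fluconazole at 8 µg/ml as a sub-toxic cotreatment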
Beta cell apopt: blocks beta cell apoptosis. INS-1E cytokine-induced death, ATP luminescence, 48 h; percent of positive-control rescue, neutral wells zero. protection from apoptosis, % (test concentration not listed). actives 0.8% (n = 300,000). AID 435005;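 active = Every replicate reaches about 75%, or at least half do and their mean reaches it too, limit read from the data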;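 note: higher means more ATP so stronger rescue from cytokine killing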
PP5 primary: blocks human protein phosphatase 5 activity; P53041; actives 0.18% (n = 320,000); purified PP5c, OMFP substrate fluorescence; AID 1987; inhibition, % at 6.7 µM;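 active = inhibition above the campaign's mean inhibition across all tested compounds plus 3 SD, cut at about 9.5% in these data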
PP1 inh: blocks human PP1-alpha phosphatase, a PP5 counter-screen | inhibition, % at 6.7 µM | P62136 | actives 0.9% (n = 320,000) | purified PP1alpha, OMFP fluorescence | AID 2235;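 active = inhibition above the mean inhibition of all tested compounds plus 3 SD, computed separately for each screening campaign, cut at about 15% in these data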
Mdm2-MdmX conf: human Mdm2/MdmX binding inhibition, confirmed. inhibition, % at 8 µM. actives 55% (n = 10,000). luminescent assay. shares compounds with Mdm2 MdmX PPI; in the data active = inhibition above about 40%
Full FLuc ctr: counter-screen for Mdm2/MdmX inhibitors: full-length luciferase; SaOS-2 full-length luciferase counterscreen, luminescence; actives 77% (n = 6,200); shares compounds with Mdm2 MdmX PPI; inhibition, % at 8 µM;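 active = mean inhibition at 8 µM reaching about 37%, which flags the compound as non-specific, limit read from the data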;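 note: p53-null SaOS-2 cells with luciferase driven by a doxycycline-inducible promoter; compound on cells about two nights before reading with doxycycline added after day one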
Hits are given with their value; 0 = inactive; - = no result given. This is a sample that favours compounds with a hit; in the whole collection about 4.9% have one here.

SMILES | Mdm2 MdmX PPI | CSC inhib | Calb FLC | Beta cell apopt | PP5 primary | PP1 inh | Mdm2-MdmX conf | Full FLuc ctr
COc1ccc2nc(/N=C/c3c(O)n(-c4cccc(Cl)c4)c(=O)[nH]c3=O)sc2c1 | 0 | 0 | 0 | 0 | 0 | 0 | - | -
COc1cc2c3c(c1OC)Oc1ccc(cc1)C[C@H]1c4c(cc(OC)c(OC)c4Oc4ccc(cc4)C[C@@H]3N(C)CC2)CCN1C | 100 | - | - | - | - | - | 74 | 0
C[C@@H]1CC[C@@]2(NC1)O[C@H]1C[C@H]3[C@@H]4CC=C5C[C@@H](O)CC[C@]5(C)[C@H]4CC[C@]3(C)[C@H]1[C@@H]2C | 58 | 0 | 79 | 0 | 0 | 0 | 0 | -
CCCCn1c(NS(=O)(=O)c2ccccc2)c(C(=O)OCC)c2nc3ccccc3nc21 | - | 0 | - | 0 | 0 | 0 | - | -
Cc1ccc(N2C(=O)NC(=O)/C(=C/C=C/c3ccco3)C2=O)cc1 | 54 | 79 | 0 | 0 | 0 | 0 | 0 | -
CCOC(=O)[C@@]12C(=O)C(=O)N[C@]1(c1ccccc1)C1OCCCC12 (stereo partly specified) | 0 | 0 | 0 | 0 | 0 | 0 | - | -
CCCCn1c(=O)c(C(=O)NCc2ccc(Cl)cc2)c(O)c2ccccc21 | 52 | 76 | 0 | - | 0 | 0 | 0 | -
COc1cc(/C=C/c2nc3ccccc3c(=O)n2-c2ccccc2O)ccc1O | 69 | 0 | 0 | 0 | 0 | 0 | 0 | -
COc1cc2c3cc1Oc1cc(ccc1O)C[C@@H]1c4c(cc(OC)c(O)c4Oc4ccc(cc4)C[C@H]3N(C)CC2)CCN1C | 92 | 0 | 0 | 0 | 0 | 0 | 76 | 50
CCC(CC)N1CCN(C(=O)Cc2ccccc2)CC1 | 0 | 0 | 0 | 0 | 0 | 0 | - | -
CC(=NCc1ccc2c(c1)OCO2)c1c(O)n(-c2ccc(C)cc2)c(=O)[nH]c1=O | 0 | 0 | 0 | - | 0 | 0 | - | -
CCCCCn1c(=O)c(C(=O)NCc2ccncc2)c(O)c2ccccc21 | 51 | 0 | 84 | 0 | 0 | 0 | 0 | -
Cc1cc(C)cc(N2C(=O)NC(=O)/C(=C\C=C\c3ccco3)C2=O)c1 | - | 0 | 0 | 0 | 0 | 0 | - | -
O=C1Nc2cc(C(=O)N3CCC4(CC3)OCCO4)ccc2S/C1=C\c1ccccc1 | 61 | 0 | 0 | 0 | 0 | 0 | 50 | 66
Cc1ccc(C(O)(c2ccc(C)c(C)c2)C2CN3CCC2CC3)cc1C (stereo unspecified) | 61 | 0 | 0 | 0 | 0 | 0 | 44 | 74
Cc1ccc(NP(=O)(Nc2ccc(C)cc2)Oc2ccccc2)cc1 | 0 | 0 | 0 | 0 | 0 | 0 | - | -
CN1CCN(Cc2ccc3ccccc3c2)CC1 | 0 | 0 | 0 | 0 | 0 | 0 | - | -
C[n+]1c(-c2ccccc2)c2cc(N)ccc2c2ccc(N)cc21 | 85 | 0 | 93 | 97 | 0 | 0 | 70 | 0
Cc1ccccc1C(O)(Cc1ccccc1)C1CN2CCC1CC2 (stereo unspecified) | 54 | 0 | 0 | 0 | 0 | 0 | 61 | 69
NCCCCCC(=O)OC1N=C(c2ccccc2Cl)c2cc(Br)ccc2NC1=O (stereo unspecified) | 0 | 0 | 0 | 0 | 0 | 0 | - | -
O=C(CCC(=O)N1CC2C[C@@H](C1)Cn1c2cccc1=O)NCCc1ccccc1 | 0 | 0 | 0 | - | 0 | 0 | - | -
O=C1NC(=O)N(c2ccccc2)C(=O)/C1=C\C=C\c1ccccc1 | 78 | 0 | 0 | 0 | 0 | 0 | 0 | -
CC[C@@H]1C=CC=CC[C@H](C)[C@@H](O)[C@@H](C)C(=O)[C@H](C)[C@@H](O)[C@H](C)C(=O)[C@H](C)[C@@H](O)[C@H](C)C=CC(=O)O[C@H]2[C@@H](C)[C@@H](CC1)O[C@@]1(CC[C@@H](C)[C@@H](C[C@H](C)O)O1)[C@@H]2C | 0 | 0 | - | 0 | 0 | 0 | - | -
COc1cc2c3cc1Oc1c(OC)c(OC)cc4c1[C@H](Cc1ccc(cc1)Oc1cc(ccc1O)C[C@H]3N(C)CC2)N(C)CC4 | 97 | 0 | - | 0 | - | - | 57 | 0
Cc1cccc(-n2c(O)c(C=NCc3cccnc3)c(=O)[nH]c2=O)c1C | 0 | 0 | 0 | 0 | 0 | 0 | - | -
O=c1cccc2n1CC1CC2CN(c2ncnc3c2cnn3-c2ccccc2)C1 (stereo unspecified) | 0 | 0 | 0 | 0 | 0 | 0 | - | -
CC(C)[C@H]1CC2C3CC=C4C[C@@H](O)CC[C@]4(C)C3CC[C@]2(C)[C@H]1O (stereo partly specified) | 0 | 0 | - | 0 | - | - | - | -
CCCN(CC#CCOc1ccc(OC)cc1)CCC | 0 | 0 | 0 | 0 | 0 | 0 | - | -

Assay outcomes as filed in PubChem.
